# Laboratory results as given in ChEMBL document CHEMBL3988442, “University of Dundee, Small-Polar-MMV Screening Library” (2021).
# Hit rate of the full screen: of about 69,000 compounds, about 1,000 (1.4%) showed an effect of 50% or more. The list comes from a sample in which strong results are over-represented; it also holds similar structures and randomly drawn compounds.
# Tested on: Leishmania donovani
# Assay: Leishmania intramacrophage assay
# Type: functional, organism-based
# Set-up: scale not given: in the data most compounds retested in dose-response had high values
smiles,measurement,setting,value
Cc1cnc(CNc2ccc(C(=O)NCc3ccco3)cc2C)o1,Percent Effect,"30.3 µM, […]",-20.82%
O=C(O)C(F)(F)F.c1cc(CNCC2Cn3nncc3CO2)co1 (stereo unspecified),Percent Effect,"30.3 µM, […]",20.1%
CCCn1nnnc1COC(=O)C1COc2ccc(Cl)cc2C1 (stereo unspecified),Percent Effect,"30.3 µM, […]",-4.057%
O=C(NCC1(c2cccc(F)c2)CC1)N1CCC2(CCOC2)C1 (stereo unspecified),Percent Effect,"30.3 µM, […]",-5.939%
CC1(C)OC(=O)N(CC(=O)N2CCC(c3ccccc3Cl)C2)C1=O (stereo unspecified),Percent Effect,"30.3 µM, […]",16.86%
CC(=O)N1CCC(Cc2cnc(C(=O)N3CCCC3)cn2)C1 (stereo unspecified),Percent Effect,"30.3 µM, […]",-5.476%
CCOCc1ccccc1CNc1ccc2nncn2n1,Percent Effect,"30.3 µM, […]",18.04%
CCn1ncc(Nc2[nH]cnc3nncc2-3)c1C,Percent Effect,"30.3 µM, […]",61.85%
CCn1ncc(Nc2[nH]cnc3nc(C)nc2-3)c1C,Percent Effect,"30.3 µM, […]",-7.482%
CCn1ncc(CNc2[nH]cnc3nncc2-3)c1C,Percent Effect,"30.3 µM, […]",46.44%
N#Cc1c(F)cccc1N1CCCC(C(=O)Nc2nccs2)C1 (stereo unspecified),Percent Effect,"30.3 µM, […]",38.57%
CN(c1ccc(CNC(=O)c2ccc(O)nc2)cc1)C1CCCCC1,Percent Effect,"30.3 µM, […]",57.37%
Cc1ccc(C(=O)NCc2ccc(N(C)C)cc2)cn1,Percent Effect,"30.3 µM, […]",1.485%
CN(c1ccc(CNC(=O)c2c[nH]c(=O)c(Cl)c2)cc1)C1CCCCC1,Percent Effect,"30.3 µM, […]",30.08%
CNC(=O)c1cc(C)n(-c2ccccc2)n1,Percent Effect,"30.3 µM, […]",21.3%
CC(=O)N(Cc1ncc(C)o1)C1CCN(Cc2cccc(C#N)c2)C1 (stereo unspecified),Percent Effect,"30 µM, 30.03 µM",6.646%
Cc1nnc(CN(C)C2CCN(Cc3nc4ccccc4n3C)C2)o1 (stereo unspecified),Percent Effect,30 µM,31.75%
CC(=O)N(Cc1ncc(C)o1)C1CCN(Cc2ccncc2Cl)C1 (stereo unspecified),Percent Effect,"30 µM, 30.03 µM",31.13%
Cc1cnc(CN(C)C2CCN(Cc3nc4ccccc4o3)C2)o1 (stereo unspecified),Percent Effect,30 µM,8.725%
Cc1cnc(CN(C)C2CCN(Cc3nc4ccccc4n3C)C2)o1 (stereo unspecified),Percent Effect,"30 µM, 30.03 µM",57.21%
O=C(c1ccccc1O)N1CCn2c(nnc2C(F)(F)F)C1,Percent Effect,"30.3 µM, […]",-5.557%
CCN(CC)Cc1cc(=O)n2c(n1)CN(C(=O)c1ccc[nH]1)CCC2,Percent Effect,"30.3 µM, […]",36.34%
c1ccc(-c2nnc3ccc(N4CCC5(CCOC5)C4)nn23)cc1 (stereo unspecified),Percent Effect,"30.3 µM, […]",-7.106%
CCN(CCCNC(=O)Nc1ccccc1C(C)C)S(C)(=O)=O,Percent Effect,"30.3 µM, […]",27.9%
Cn1ccc2c(C(=O)NCCCN3CCCC3)cccc21,Percent Effect,"30.3 µM, […]",16.97%
O=C(NCCCN1CCCCC1)c1ccc(-n2ccc3ccccc32)s1,Percent Effect,"30 µM, 30.03 µM",94.7%
O=C(NCCCN1CCCC1=O)c1ccc(-n2ccc3ccccc32)s1,Percent Effect,"30.3 µM, […]",32.92%
CCN(CC)CCNC(=O)c1ccc(-n2ccc3ccccc32)s1,Percent Effect,"30.3 µM, […]",95.71%
O=C(NCCCN1CCOCC1)c1ccc(-n2ccc3ccccc32)s1,Percent Effect,"30.3 µM, […]",90.86%
CCN(CC)CCNC(=O)c1cnc(C(C)(C)C)s1,Percent Effect,"30 µM, 30.03 µM",10.1%
O=C(NCCN1CCOCC1)c1ccc(-n2ccc3ccccc32)s1,Percent Effect,"30 µM, 30.03 µM",37.35%
CCC1CN(CC(=O)NCCN(CC)CC)c2ccccc2S1 (stereo unspecified),Percent Effect,"30.3 µM, […]",24.72%
CCOCCCC(=O)Nc1[nH]nc(-c2ccncc2)c1C,Percent Effect,"30.3 µM, […]",25.28%
CC(C)(O)C1CCN(C(=O)Nc2nc(-c3ccccc3)ns2)CC1,Percent Effect,"30 µM, 30.03 µM",46.85%
CC(C)(CO)CCCNC(=O)N1CCc2c(F)ccc(F)c2C1,Percent Effect,"30.3 µM, […]",-32.7%
COc1cc(N2CC[C@H](O)[C@@H]2Cc2cnn(C)c2)ncn1,Percent Effect,"30 µM, 30.03 µM",12.89%
COc1ccccc1C(=O)N1C[C@@H]2CCCCN(CC(N)=O)[C@@H]2C1,Percent Effect,"30.3 µM, […]",-33.88%
O=C(Nc1ccccn1)N(CCO)Cc1ccccc1Br,Percent Effect,30 µM,5.548%
CN1CCN(Cc2ccc(-c3ccc4[nH]ccc4c3)nc2)CC1,Percent Effect,"30.3 µM, […]",-38.55%
CN1CCN(Cc2ccc(-c3ccc(-c4ccn[nH]4)cc3)nc2)CC1,Percent Effect,"30.3 µM, […]",8.288%
CN1CCN(Cc2ccc(-c3ccc(C(N)=O)cc3)nc2)CC1,Percent Effect,"30.3 µM, […]",77.28%
CS(=O)(=O)N1CC[C@H]2OCC[C@@]2(C(=O)NCc2ccccn2)C1.O=C(O)C(F)(F)F,Percent Effect,"30.3 µM, […]",38.61%
CC(C)N1CC2(CCCN(c3ccccn3)C2)CCC1=O (stereo unspecified),Percent Effect,"30.3 µM, […]",24.82%
CC(C)N1CC2(CCCN(c3ccnc4ccccc34)C2)CCC1=O (stereo unspecified),Percent Effect,"30.3 µM, […]",61.79%
CC(C)N1CC2(CCC1=O)CCN(c1ccnc3ccccc13)CC2,Percent Effect,"30.3 µM, […]",16.36%
CN1CCN(C(=O)c2cccc(S(=O)(=O)NCC3(C)COC3)c2)CC1,Percent Effect,"30.3 µM, […]",33.44%
COc1cc(Cl)c(NCc2c(C)noc2C)cc1OC,Percent Effect,"30.3 µM, […]",14.57%
COc1cc(NCc2c(C)noc2C)c(OC)cc1Cl,Percent Effect,"30.3 µM, […]",13.7%
COC(=O)COc1cc(NCc2c(C)noc2C)c(Cl)cc1C,Percent Effect,"30.3 µM, […]",56.06%
CN1C(=O)COc2ccc(NC(=O)CCc3nc4cccnc4[nH]3)cc21,Percent Effect,"30.3 µM, […]",53.55%
O=C(CCc1nc2cccnc2[nH]1)Nc1ccc2c(c1)NC(=O)CO2,Percent Effect,"30.3 µM, […]",20.44%
CN1C(=O)COc2cc(NC(=O)CCc3nc4cccnc4[nH]3)ccc21,Percent Effect,"30.3 µM, […]",33.08%
O=C(N[C@@H]1CCN(C(=O)c2cc[nH]c2)C[C@H]1O)c1ccccn1,Percent Effect,"30.3 µM, […]",4.682%
CN1CCC(CNC(=O)c2cccc(CN3CCCCCC3)c2)C1 (stereo unspecified),Percent Effect,"30.3 µM, […]",-20.09%
CCC[C@H]1CN(S(C)(=O)=O)C[C@@H]1NC(=O)CCOCC,Percent Effect,"30.3 µM, […]",-29.93%
O=C(Nc1ccccc1)c1n[nH]c(-n2cnnc2)n1,Percent Effect,"30.3 µM, […]",15.16%
Cc1ccc(NC(=O)c2n[nH]c(-n3cnnc3)n2)cc1,Percent Effect,"30.3 µM, […]",53.89%
CCc1ccc(NC(=O)c2n[nH]c(-n3cnnc3)n2)cc1,Percent Effect,"30.3 µM, […]",-23.27%
O=C(NCC(O)(c1ccco1)C1CC1)c1ccccc1F (stereo unspecified),Percent Effect,"30.3 µM, […]",-8.312%
CCCS(=O)(=O)CCN1CCOC(c2ccsc2)C1 (stereo unspecified),Percent Effect,"30.3 µM, […]",22.47%
CNS(=O)(=O)CC(=O)N1CCC(c2ccc(F)c(F)c2)CC1,Percent Effect,"30.3 µM, […]",9.155%
CC(C)c1nnc2n1CCN(C(=O)c1ccc3c(c1)NC(=O)CO3)C2,Percent Effect,"30.3 µM, […]",10.03%
O=C(O)C(F)(F)F.O=C(c1ccc(F)cc1)N1C[C@@H]2CCN(c3cccnc3)C[C@@H]2C1,Percent Effect,"30.3 µM, […]",-2.032%
O=C(C1CCC1)N1C[C@@H]2CCN(c3cccnc3)C[C@@H]2C1.O=C(O)C(F)(F)F,Percent Effect,"30.3 µM, […]",7.145%
Fc1cccc(N2C[C@H]3CCN(c4cccnc4)C[C@H]3C2)c1.O=C(O)C(F)(F)F,Percent Effect,"30 µM, 30.03 µM",57.72%
CCn1cnnc1C1CCN(C(=O)c2cccc3c2ccn3C)CC1,Percent Effect,"30 µM, 30.03 µM",34.62%
CNC(=O)Cc1ccc(NC(=O)NC2(c3cccc(F)c3)CC2)cc1,Percent Effect,"30.3 µM, […]",15.99%
O=C(Cc1cccc(O)c1)NC1CCN(c2cccc(Cl)c2)C1 (stereo unspecified),Percent Effect,"30.3 µM, […]",5.178%
Cc1nc(-c2cccc(N3CCC(NC4CCOCC4)CC3)c2)cs1,Percent Effect,"30.3 µM, […]",22.64%
Cc1nnc(-c2cccc(N3CCC(NC4CCSC4)CC3)c2)s1 (stereo unspecified),Percent Effect,"30.3 µM, […]",17.73%
Clc1cccc(-c2cccc(N3CCC(NC4CCOCC4)CC3)c2)c1,Percent Effect,"30.3 µM, […]",97.72%
Cc1ccc(-c2cccc(N3CCC(NC4CCOCC4)CC3)c2)cc1,Percent Effect,"30.3 µM, […]",88.48%
CCc1cccc(N2CCC(NC(=O)C3CCOCC3)CC2)c1,Percent Effect,30 µM,8.469%
CN(C(=O)Cn1nc(-c2cccs2)ccc1=O)C1CCS(=O)(=O)C1 (stereo unspecified),Percent Effect,"30 µM, 30.03 µM",-0.2404%
CCn1nc(C)c2nnn(CC(=O)Nc3ccc(C)c(C)c3)c(=O)c21,Percent Effect,"30.3 µM, […]",-87.23%
COCCN1CCOCC12CCN(c1ccc(C#N)cc1)CC2.O=C(O)C(F)(F)F,Percent Effect,"30.3 µM, […]",3.251%
CO[C@H]1COC[C@@H]1NC(=O)C1(Oc2ccc(Cl)cc2)CCNCC1,Percent Effect,"30.3 µM, […]",9.396%
O=C(N[C@@H]1C[C@H]2CC[C@@H]1C2)C1(Oc2ccc(Cl)cc2)CCNCC1,Percent Effect,"30.3 µM, […]",99.44%
O=C(N[C@@H]1CCCNC1)C1(Oc2ccc(Cl)cc2)CCNCC1,Percent Effect,"30.3 µM, […]",12.74%
CCOc1ccc(OCc2nc3c(c(=O)[nH]2)CCNC3)cc1,Percent Effect,"30.3 µM, […]",15.57%
O=C(NCCCNc1ccc(C(F)(F)F)cn1)c1ccc(F)cc1Br,Percent Effect,30 µM,45.44%
COc1ccc(Br)c(C(=O)NCCNc2ccc(C(F)(F)F)cn2)c1,Percent Effect,"30 µM, 30.03 µM",56.64%
COc1ccc(C(=O)NCCCNc2ccc(C(F)(F)F)cn2)cc1,Percent Effect,30 µM,37.73%
CCOC(=O)N1CCc2ccccc2C12CCNCC2.Cl,Percent Effect,"30.3 µM, […]",0.5062%
COC(=O)Nc1ccc(CNc2cncc(-n3cccn3)n2)cc1,Percent Effect,30 µM,52.92%
COCc1ccc(CNc2cncc(-n3cccn3)n2)cc1,Percent Effect,30 µM,27.73%
CNC(=O)COc1ccc(CNc2cncc(-n3cccn3)n2)cc1,Percent Effect,30 µM,19.22%
CN1CC[C@H]2CN(C(=O)c3ccc4sc5c(c4c3)CCNC5=O)C[C@H]21,Percent Effect,"30.3 µM, […]",4.332%
CC(=O)N1CCC2(CC1)CCN(C(=O)c1ccc(F)c(C(F)(F)F)c1)C2,Percent Effect,"30.3 µM, […]",-8.189%
COc1ccc(C2CN(c3nc(C)cc(C)n3)CCN2C(C)=O)cc1 (stereo unspecified),Percent Effect,"30.3 µM, […]",30.74%
Cc1cc(C)nc(N2CCc3ccc(OC(F)F)cc3C2)n1,Percent Effect,"30.3 µM, […]",84.87%
COc1ccc2c(c1)CN(c1cc(N3CCCC3CO)ncn1)CC2 (stereo unspecified),Percent Effect,"30.3 µM, […]",11.17%
COc1ccc2c(c1)CN(c1nc(C)cc(C)n1)CC2,Percent Effect,"30.3 µM, […]",98.91%
COc1ccnc(N2CCc3ccc(OC(F)F)cc3C2)n1,Percent Effect,"30.3 µM, […]",-15.45%
COc1cccc(O[C@H]2CCN(c3nc(C)cc(C)n3)CC[C@@H]2O)c1,Percent Effect,"30.3 µM, […]",-35.99%
O=C(CNC(=O)C1(c2ccc(F)cc2F)CCC1)Nc1cccnc1,Percent Effect,"30.3 µM, […]",-11.9%
COc1cccc2c1OCC(CNC(=O)CN(C)C1CCCC1)C2 (stereo unspecified),Percent Effect,"30.3 µM, […]",-18.43%
CC(C)CN1C(=O)CC[C@H]2CN(C(=O)Cn3ccccc3=O)CC[C@H]21,Percent Effect,"30.3 µM, […]",3.813%
CC(C)N1CCCC(C(=O)N2CCN(c3nsc4ccccc34)CC2)C1 (stereo unspecified),Percent Effect,"30.3 µM, […]",77.99%
CCN1CC(C(=O)N2CCN(c3nsc4ccccc34)CC2)CCC1=O (stereo unspecified),Percent Effect,"30.3 µM, […]",22.5%
NC(=O)N1CCCC(C(=O)N2CCN(c3nsc4ccccc34)CC2)C1 (stereo unspecified),Percent Effect,"30.3 µM, […]",34.33%
